Laboratory results taken from PubChem BioAssay (NCI).
Compounds without any hit were thinned out: in the full panel of roughly 79,000, 15% have a hit. A number with no mark means an inactive call. Active and inactive are the calls of the source. Cut-off read from the data, not from the text of the source: active = growth inhibition above about 70%; inactive = the rest.

Assays:
[1] = NCI Yeast Anticancer Drug Screen. Data for the rad50 strain (AID 155);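 note: 0% = growth of vehicle-only cultures of the same strain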; settings: S. cerevisiae rad50 strain growth inhibition, active compounds read high
In short: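 DNA repair mutant yeast, compound exposure, growth read-out; inhibition is taken relative to vehicle.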

[2] = NCI Yeast Anticancer Drug Screen. Data for the mec2-1 strain (AID 157); settings: S. cerevisiae mec2-1 strain, active compounds read high
In short: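 Test agents were screened against the mec2-1 yeast strain, with defined DNA repair or cell cycle alteration. Growth was scored as inhibition against vehicle-only controls.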

[3] = NCI Yeast Anticancer Drug Screen. Data for the sgs1 mgt1 strain (AID 161);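 note: 0% = growth of cultures given vehicle only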; settings: S. cerevisiae sgs1 mgt1 strain, active compounds read high
In short: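 Genetically altered yeast, compound exposure, growth inhibition relative to vehicle.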

[4] = NCI Yeast Anticancer Drug Screen. Data for the cln2 rad14 strain (AID 165);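 note: 0% = growth equal to vehicle treated cultures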; settings: S. cerevisiae cln2 rad14 strain, active compounds read high
In short: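 Growth of compound-exposed yeast (cln2 rad14 genotype) measured and expressed as inhibition relative to vehicle.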

[5] = NCI Yeast Anticancer Drug Screen. Data for the bub3 strain (AID 167); settings: S. cerevisiae bub3 mutant strain, active compounds read high
In short: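 In this screen, a yeast mutant lacking normal mitotic checkpoint function is challenged with compound. Relative growth versus vehicle gives the inhibition value.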

[6] = NCI Yeast Anticancer Drug Screen. Data for the mlh1 rad18 strain (AID 175); settings: S. cerevisiae mlh1 rad18 strain growth inhibition, active compounds read high
In short: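 In this whole-cell yeast screen, a strain with altered DNA damage repair is challenged with compound, and its growth is measured against matched vehicle-treated controls.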

[7] = at 5.0 µM (retest, dose inferred, filed as 0.5)
[8] = at 50.0 µM (retest, dose inferred, filed as 5.0)

Row | SMILES | growth inhibition [1, 7] | growth inhibition [1, 8] | growth inhibition ([1]; at 50.0 µM) | growth inhibition [2, 7] | growth inhibition [2, 8] | growth inhibition ([2]; at 50.0 µM) | growth inhibition [3, 7] | growth inhibition [3, 8] | growth inhibition ([3]; at 50.0 µM) | growth inhibition [4, 7] | growth inhibition [4, 8] | growth inhibition ([4]; at 50.0 µM) | growth inhibition [5, 7] | growth inhibition [5, 8] | growth inhibition ([5]; at 50.0 µM) | growth inhibition [6, 7] | growth inhibition [6, 8] | growth inhibition ([6]; at 50.0 µM)
1 | COc1ccc2c(c1)nc1ccc(Cl)cc1[n+]2C | -6% | 61% | 82.2% (active) | 2% | 64% | 84.1% (active) | -2% | 55% | 82.2% (active) | -7% | 52% | 83.1% (active) | 7% | 70% (active) | 92.2% (active) | 6% | 66% | 89% (active)
2 | CS(=O)(=O)Nc1ccc(Nc2c3ccccc3nc3ccccc23)cc1 | 13% | 25% | 91.8% (active) | -7% | -11% | 25.6% | 6% | 20% | 14.3% | -14% | -3% | 18.9% | 10% | -2% | 37.9% | 1% | 13% | 35.1%
3 | O=C1C(=O)c2ccc(Br)cc2C(O)=C1C(c1ccccc1)c1ccccc1 | 29% | 60% | 25.6% | 28% | 70% (active) | 30.5% | 4% | 74% (active) | 7.4% | 24% | 63% | 14.2% | 36% | 70% (active) | 21.2% | 28% | 69% | 32.5%
4 | CCCCCCCCCCN | 1% | 51% | 65.8% | -1% | 13% | 34.6% | 7% | 36% | 71% (active) | 6% | 19% | 42.2% | 7% | 30% | 47.2% | 6% | 36% | 46.8%
5 | O=C1CCC(Cc2ccc(I)cc2)C(=O)N1 (configuration not stated) | -5% | 3% | -2.9% | 1% | 6% | -12.7% | -11% | 68% | 66.3% | -5% | 7% | -63.8% | -6% | -5% | -54.2% | -6% | 1% | -4.6%
6 | CSC(=S)n1nc(-c2ccccc2)c(N=Nc2ccccc2[N+](=O)[O-])c1C | -1% | 92% (active) | 97% (active) | -4% | 96% (active) | 96.2% (active) | 5% | 96% (active) | 97% (active) | -12% | 94% (active) | 92% (active) | 0% | 95% (active) | 94.3% (active) | -1% | 93% (active) | 98% (active)
7 | O=[N+]([O-])c1ccccc1NC1CCN(CCCC2(c3ccc(F)cc3)OCCO2)CC1 | 11% | 96% (active) | 99% (active) | 7% | 94% (active) | 98% (active) | 16% | 99% (active) | 98.6% (active) | 9% | 94% (active) | 93.3% (active) | 10% | 97% (active) | 41.4% | 11% | 94% (active) | 98.7% (active)
8 | Nc1ccc(O)c2ccccc12 | 19% | 80% (active) | 85.5% (active) | -4% | 83% (active) | 63.8% | 7% | 63% | 68.3% | -10% | 8% | 10.1% | 7% | 93% (active) | 87.2% (active) | 11% | 90% (active) | 91% (active)
9 | N#CC(C#N)=c1c2nsnc2c(=C(C#N)C#N)c2nsnc12 | 71% (active) | 88% (active) | -9.1% | 19% | 82% (active) | -1.6% | 52% | 90% (active) | -9.75% | 55% | 83% (active) | -47.7% | 60% | 91% (active) | -14.2% | 36% | 87% (active) | 7.45%
10 | Cc1nc(N)sc1N=Nc1cc(Cl)c([N+](=O)[O-])cc1Cl | -4% | 26% | 38% | -7% | 33% | 39.5% | 4% | 77% (active) | 70.2% (active) | 4% | 2% | 35.1% | 4% | 7% | 47.5% | 11% | 78% (active) | 78.1% (active)
11 | CCN(CC)CCNc1c2ccccc2nc2cccc([N+](=O)[O-])c12 | 88% (active) | 97% (active) | 68.2% | 95% (active) | 99% (active) | 61.4% | 94% (active) | 99% (active) | 55% | 85% (active) | 98% (active) | 86.5% (active) | 93% (active) | 99% (active) | 2.85% | 92% (active) | 97% (active) | 62.9%
12 | COc1cc2c(c(C3C(=O)N(C)c4ccc(Br)cc43)c1OC)OCO2 (configuration not stated) | 3% | 3% | 4.3% | 2% | 4% | 12.7% | -1% | 10% | 11.3% | 5% | 12% | -3.8% | 4% | -1% | -1.85% | 4% | 10% | 8.55%
13 | CN(C)C(=O)Nc1ccc(Cc2ccc(NC(=O)N(C)C)cc2)cc1 | -6% | -32% | -3% | -29% | -32% | -13.2% | -13% | -8% | 27.6% | 5% | -4% | 3.65% | -19% | -20% | 7.95% | -33% | -56% | -0.15%
14 | CCOC(=O)c1cc(Cc2ccccc2)c(=O)n(C)c1-c1ccccc1 | 4% | 75% (active) | 72% (active) | -3% | 83% (active) | 3.1% | 0% | 85% (active) | 93% (active) | 7% | 46% | -5.4% | 5% | 84% (active) | 85.3% (active) | 2% | 86% (active) | 50.1%
15 | OC1c2cc(Cl)cc(Cl)c2OC2(N3CCCC3)CCCCC12 (configuration not stated) | 62% | 94% (active) | 81.5% (active) | 37% | 87% (active) | 46.1% | 44% | 87% (active) | 82% (active) | 34% | 47% | 19.1% | 51% | 96% (active) | 73.3% (active) | 61% | 96% (active) | 73.6% (active)
16 | C/C(=N/NC(=S)NCc1ccccc1)c1ncccn1 | -6% | 98% (active) | 98.8% (active) | 14% | 98% (active) | 98.9% (active) | 2% | 98% (active) | 99% (active) | 7% | 98% (active) | 97.8% (active) | -23% | 98% (active) | 98.5% (active) | 3% | 98% (active) | 98.9% (active)
17 | CC1=C(C(=O)Nc2cccc(Cl)c2)C(c2ccc([N+](=O)[O-])cc2)C(C(=O)Nc2cccc(Cl)c2)=C(C)N1 | 44% | 44% | 57.9% | 52% | 52% | 81.8% (active) | 34% | 34% | 65% | 32% | 32% | 79.5% (active) | 49% | 49% | 74.7% (active) | 51% | 51% | 61.8%
18 | CCN(CC)c1c(C(=O)/C=C/c2ccc(F)cc2)c(-c2ccccc2)nn(C)c1=O | 29% | 29% | 87.9% (active) | 2% | 2% | 90.6% (active) | 12% | 12% | 70.5% (active) | 16% | 16% | 90.3% (active) | -3% | -3% | 90.3% (active) | 1% | 1% | 86.2% (active)
19 | CC(=O)c1ccc2sc3ccccc3c2c1 | -92% | 96% (active) | 96% (active) | -45% | 72% (active) | 57.6% | -59% | 88% (active) | 70.2% (active) | -52% | 86% (active) | 33.4% | -51% | 85% (active) | 88% (active) | -120% | 92% (active) | 88.3% (active)
